Bioassay records: PubChem BioAssay, several laboratories
An excerpt weighted towards active compounds, which were near 2.2% of everything screened.
LGR2 inh – inhibitors of bursicon-induced LGR2 CRE-luciferase signal, primary screen, cell-based, HEK293, CRE-luciferase reporter, bursicon stimulation. 380,000 tested, 0.35% active. bursicon-stimulated, 4 h. AID 720647, 2013. Drosophila bursicon receptor LGR2 (rickets). inhibition, % at 9.99 µM;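 active means drop in luminescence signal, shown as inhibition above about 50% in the replicate tests, limit read from the data, passing the limit was not always enough; inconclusive means probably only some replicates passing the limit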;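 further: agonist challenge used bursicon conditioned medium at about half maximal strength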
TWEAK-Fn14 inh – inhibitors of TWEAK-Fn14 signaling, primary screen, luciferase reporter cells, uHTS; TWEAK-stimulated Fn14 reporter cells, luciferase luminescence, 8 h; inhibition, % at 10 µM; 360,000 tested, 2% active; in the data active means inhibition above about 50%
HSP90 inh – HSP90 inhibitors, primary screen, cell lysate, luminescence; Heat shock protein HSP 90 (rabbit reticulocyte lysate; luciferase refolding); Rabbit reticulocyte lysate, luciferase refolding luminescence, 3 h; inhibition, % at 5.6 µM; 290,000 tested, 0.91% active; AID 1789, 2009;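 active means inhibition above the screen-wide mean plus 3 SD, computed separately per campaign, cut at about 16% in these data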;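 further: 0% = DMSO wells and 100% = 60 µM geldanamycin wells; inhibitors lower the luminescence because luciferase stays unfolded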
TROY NFkB inh – inhibitors of TROY-driven NF-kB signaling, primary screen, Q293 LMP1-TROYcd cells, NF-kB luciferase, uHTS; inhibition, % at 10 µM; Q293 LMP1-TROYcd NF-kB luciferase reporter, 4 h; AID 1347056, 2019; 360,000 tested, 0.98% active;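 active means compounds whose plate-normalised and pattern-corrected inhibition of the luciferase reporter signal at the single screening dose is 50% or more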
HSP90 confirm – HSP90 inhibitors, confirmation, cell lysate, luminescence; shares compounds with HSP90 inh; rabbit reticulocyte lysate, luciferase refolding luminescence, 3 h; inhibition, % at 5.9 µM; 2,300 tested, 64% active; AID 1846, 2009; in the data active means inhibition above about 18%;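 further: 0% = vehicle wells and 100% = reference inhibitor wells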
FLuc counter – firefly luciferase inhibitors, HSP90 counter-screen, confirmation, artefact control for HSP90 inhibitor project, biochemical, luminescence, triplicate; shares compounds with HSP90 inh; purified native firefly luciferase; inhibition, % at 5.9 µM; 2,300 tested, 48% active; AID 1847, 2009;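 active means inhibition above the mean inhibition of all tested sample wells plus 3 SD, cut at about 10% in these data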;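 further: 0% = DMSO with luciferase and 100% = wells lacking luciferase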
Target sequence (P08659 whole entry, looked up): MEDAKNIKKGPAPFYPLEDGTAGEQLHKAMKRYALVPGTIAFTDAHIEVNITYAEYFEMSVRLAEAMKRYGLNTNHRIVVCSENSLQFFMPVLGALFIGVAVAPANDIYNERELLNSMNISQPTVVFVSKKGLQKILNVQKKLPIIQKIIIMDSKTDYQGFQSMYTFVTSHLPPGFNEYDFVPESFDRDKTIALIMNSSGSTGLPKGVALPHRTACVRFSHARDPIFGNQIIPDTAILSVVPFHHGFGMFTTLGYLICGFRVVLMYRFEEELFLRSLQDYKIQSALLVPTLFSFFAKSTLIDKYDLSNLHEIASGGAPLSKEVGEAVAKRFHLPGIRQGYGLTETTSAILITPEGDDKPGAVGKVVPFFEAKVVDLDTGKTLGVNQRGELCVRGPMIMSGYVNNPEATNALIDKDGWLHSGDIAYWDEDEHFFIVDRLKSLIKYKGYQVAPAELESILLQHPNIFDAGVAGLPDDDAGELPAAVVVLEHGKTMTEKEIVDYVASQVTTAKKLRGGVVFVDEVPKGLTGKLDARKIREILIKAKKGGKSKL
Active calls of the source: *; u = inconclusive; x = no result shown.

SMILES	LGR2 inh	TWEAK-Fn14 inh	HSP90 inh	TROY NFkB inh	HSP90 confirm	FLuc counter
C[C@@H]1CCCCO[C@H](CN(C)C(=O)Nc2ccc(F)cc2)[C@@H](C)CN([C@H](C)CO)C(=O)c2cc(NC(=O)NC3CCCCC3)ccc2O1	6	x	x	x	x	x
O=C(O)C1CC=CCC1C(=O)Nc1ccc2c(c1)OCCO2 (stereo not given)	x	79*	38*	59*	1	8
CC(C)CNS(=O)(=O)c1ccc(CCC(=O)Nc2cc(Cl)ccc2Oc2ccccc2)cc1	13	49	-2	22	x	x
Cc1cccc(C(=O)O/N=C(\N)Cc2ccc([N+](=O)[O-])cc2)c1	11	-20	2	-21	x	x
Cc1ccc2[nH]c(=O)c(COC(=O)C3CCCCC3)cc2c1	-13	-9	44*	4	-1	-16
CC(C)C(=O)Nc1nc2c(ncn2C2CC(O)C(CO)O2)c(=O)[nH]1 (stereo not given)	3	-14	34*	6	4	-1
Cc1cc2nc(-c3ccc[nH]c3=O)[nH]c2cc1C	78*	83*	68*	26	80*	65*
COc1cc(SC)ccc1C(=O)Nc1nc2ccccc2[nH]1	105*	100*	99*	84*	97*	92*
O=C(Nc1ccc2[nH]ccc2c1)c1ccc(F)cc1	5	20	53*	-47	64*	46*
O=[N+]([O-])c1ccc(/C=C/c2ccc3ccccc3n2)cc1	54*	60*	21*	55*	66*	54*
O=C(NCc1cccs1)C1CCCCC1	x	5	26*	-12	-3	-7
N#Cc1c(Cl)cccc1N1CCCC1	x	-16	-4	8	x	x
COc1cc(/C=C2\C(=O)N(CCC#N)N=C2C)c(Br)cc1OC(C)C	x	17	18*	20	2	4
Cc1ccccc1Cn1nnc(-c2cccc(C(=O)O)c2)n1	32	4	38*	-86	54*	66*
O=C(NCCc1ccccc1)c1ccc2nccnc2c1	68*	93*	40*	57*	52*	41*
O=C(O)c1ccc(N/N=C/c2ccncc2)cc1	1	35	6	1	x	x
Cn1cccc1/C=C1\CCc2ccccc2C1=O	60*	76*	39*	24	64*	67*
C[C@H](CO)N1C[C@H](C)[C@H](CN(C)Cc2ccc(C(=O)O)cc2)Oc2ccc(NC(=O)NC3CCCCC3)cc2CC1=O	15	x	x	x	x	x
COc1cc(/C=N/Nc2ccc(C(=O)O)cc2)ccc1O	23	72*	38*	27	63*	54*
CC(C)NC(=O)N[C@H]1CC[C@@H](CCNC(=O)C2CCOCC2)O[C@@H]1CO	6	x	x	x	x	x
CCOC(=O)CS(=O)(=O)c1nc(-c2ccc(F)cc2)cc(C(F)(F)F)n1	x	57*	53*	51*	-2	-5
S=C(c1ccc(N2CCCC2)c(Br)c1)N1CCCCC1	-12	31	22*	-17	0	-18
COc1cc(/C=C2/C(C)=C(C#N)c3nc(N)c(C#N)c(C)c32)ccc1OCC(=O)O	1	x	3	x	x	x
COc1cccc(S(=O)(=O)Nc2ccc3c(c2)OC[C@@H](C)N(Cc2ccccc2F)C[C@@H](C)[C@@H](OC)CN(C)C3=O)c1	2	x	x	x	x	x
O=C(NCCS(=O)(=O)NCc1ccccc1)c1ccc2c(c1)OCO2	-9	-2	x	-4	x	x
SMILES	LGR2 inh	TWEAK-Fn14 inh	HSP90 inh	TROY NFkB inh	HSP90 confirm	FLuc counter
O=[N+]([O-])c1ccc(N2CCN(c3ccc([N+](=O)[O-])cc3CO)CC2)c(CO)c1	-6	22	19*	33	5	-4
COc1ccc(CN(C)C[C@@H]2OCc3cn(nn3)CCCC(=O)N([C@H](C)CO)C[C@@H]2C)cc1	13	x	x	x	x	x
COc1ccc(-c2nc(NC(=O)c3c(C)noc3C)sc2C)cc1	-8	25	x	13	x	x
CN1CCN(c2ccc(NC(=O)COc3ccccc3[N+](=O)[O-])cc2)CC1	7	-17	4	-9	x	x
Cc1noc(C)c1NC(=O)N(C)C[C@@H]1OCCCC[C@H](C)Oc2ccc(NS(C)(=O)=O)cc2C(=O)N([C@@H](C)CO)C[C@@H]1C	-9	x	x	x	x	x
CCC1C/C(=C\c2cc(OC)c(OC)cc2OC)C(=O)/C(=C/c2cc(OC)c(OC)cc2OC)C1 (stereo not given)	x	26	2	12	x	x
Cn1cnc(S(=O)(=O)N[C@H]2C=C[C@H](CC(=O)NCC3CC3)O[C@H]2CO)c1	9	x	x	x	x	x
C[C@@H]1CCCCO[C@@H](CN(C)CC2CC2)[C@@H](C)CN([C@H](C)CO)C(=O)c2cc(NS(=O)(=O)c3cccs3)ccc2O1	-17	x	x	x	x	x
CCC1(CC)Nc2ccccc2C(=O)N1c1ccc(OC)cc1	-3	17	11	13	x	x
Cc1ccc(CC(=O)N/N=C/c2ccc3c(c2)OCO3)cc1	-18	-10	20*	-41	-5	-14
Cc1cc(NC(=O)c2coc(=O)c(Br)c2)ccc1C(C)C	49	47	61*	-76	81*	-21
COc1ccccc1Nc1nc(NCc2ccco2)c2ccccc2n1	x	9	4	-71	x	x
COC(=O)c1nn(-c2ccc3c(c2)CCN3C(C)=O)cc1O	x	103*	85*	76*	88*	74*
CC(=O)N(CCC(Cc1ccccc1)c1ccco1)Cc1ccco1 (stereo not given)	-6	14	22*	6	4	2
COc1cccc(Cn2cccc(NC(=O)NCc3ccccc3)c2=O)c1	11	9	18*	-8	2	-6
CNC[C@@H]1Oc2ncc(C#Cc3ccc(F)cc3)cc2C(=O)N([C@H](C)CO)C[C@@H]1C	-24	x	x	x	x	x
C[C@H](CO)N1C[C@H](C)[C@@H](CN(C)Cc2ccc(Oc3ccccc3)cc2)Oc2ccc(NS(=O)(=O)c3ccc(Cl)cc3)cc2CC1=O	21	x	x	x	x	x
N/C(=N\OC(=O)c1cccc(Cl)c1)c1ccccn1	73*	92*	34*	68*	31*	76*
Cc1nc(Nc2nc(CSc3ccc(Cl)cc3)cc(=O)[nH]2)nc2ccccc12	-5	-5	-4	-7	x	x
C[C@@H]1CCCCO[C@H](CN(C)C(=O)Cc2ccccc2)[C@@H](C)CN([C@H](C)CO)C(=O)c2cc(NC(=O)c3ccccc3)ccc2O1	-14	x	x	x	x	x
CC(=O)Oc1ccc(/C=C/c2nc3ccccc3c(=O)o2)cc1	59*	79*	28*	50*	32*	-13
COCCn1nnnc1C(c1ccc(OC)cc1OC)N1CCN(c2ccccc2F)CC1 (stereo not given)	x	5	1	-4	x	x
Cc1cccc(/C=N/NC(=O)c2ccc3c(c2)OCCO3)c1O	68*	74*	32*	29	59*	52*
C[C@@H]1CN([C@H](C)CO)C(=O)c2cc(C#CC3(O)CCCC3)cnc2O[C@@H]1CN(C)Cc1ccccn1	2	x	x	x	x	x
Cc1cccc2c3nc4ccccc4nc3n(CCCN3C(=O)c4ccccc4C3=O)c12	27	71*	25*	-10	6	-5
Cn1c(SCC(=O)NCC2CCCO2)nnc1-c1c[nH]c2ccccc12 (stereo not given)	-10	12	-1	13	x	x
